# Data: PubChem BioAssay (Tox21)
# Records with an inconclusive call do not appear. Unmarked numbers belong to inactive results. Calls come from the whole dose curve; as a rule, active = well fitted inhibition curve with a large enough effect in the signal ratio in the repeat runs (not every such curve was filed as active); inconclusive = weak or mixed curves, or effect the other way; inactive = no such curve, though single readings can be large or run the other way; the % refers to the signal ratio.
# Biological target: Peroxisome proliferator-activated receptor delta (Homo sapiens) (UniProt Q03181)
# Sequence (Q03181 whole entry, looked up): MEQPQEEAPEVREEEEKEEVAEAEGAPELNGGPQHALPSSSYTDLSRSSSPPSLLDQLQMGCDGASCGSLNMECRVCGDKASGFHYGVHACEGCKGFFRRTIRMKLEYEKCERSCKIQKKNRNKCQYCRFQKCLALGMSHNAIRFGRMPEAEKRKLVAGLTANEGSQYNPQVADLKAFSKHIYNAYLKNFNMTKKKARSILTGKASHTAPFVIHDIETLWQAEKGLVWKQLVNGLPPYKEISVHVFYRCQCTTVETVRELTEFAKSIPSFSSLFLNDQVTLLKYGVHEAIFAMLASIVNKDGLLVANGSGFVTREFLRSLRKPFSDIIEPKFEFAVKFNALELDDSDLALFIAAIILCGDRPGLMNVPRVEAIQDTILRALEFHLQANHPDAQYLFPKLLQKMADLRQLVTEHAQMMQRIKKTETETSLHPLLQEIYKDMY
# Assay: qHTS assay to identify small molecule antagonists of the peroxisome proliferator-activated receptor delta (PPARd) signaling pathway (AID 743215);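 note: cells stimulated with agonist L165041 at 300 nM final during compound exposure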
# Conditions: HEK293H PPARd-UAS-bla, beta-lactamase FRET ratio, antagonist, 17 h; series mostly up to 62 µM; ratio activity, negative = inhibition: at the top concentration
# Description: U.S. Tox21 Program National Center for Advancing Translational Sciences [NCATS] NIH Chemical Genomics Center [NCGC] U.S. Environmental Protection Agency [EPA] National Institutes of Environmental Health Sciences [NIEHS] National Toxicology Program [NTP] U.S. Food and Drug Administration [FDA] Tox21 Assay Overview: The peroxisome proliferator-activated receptors (PPARs) are lipid-activated transcription factors of the nuclear receptor superfamily with three distinct subtypes namely PPAR alpha, PPAR delta (PPARd) and PPAR gamma. All these subtypes heterodimerizes with Retinoid X receptor (RXR) and have different physiological functions. […] To identify the compounds that inhibit PPAR-delta signaling, GeneBLAzer PPAR delta UAS-bla HEK293H cell line (Invitrogen, Carlsbad, CA, USA) containing a beta-lactamase reporter gene under the control of an Upstream Activator Sequence (UAS) was used to screen the Tox21 compound library.
# Tox21 Assay Protocol Summary: PPARd-bla cells were dispensed at 3000 cells/5uL/well in 1536-well black wall/clear bottom plates using a Multidrop Combi (Thermo Fisher Scientific, Waltham, MA) dispenser. After the assay plates were incubated at 37 C and 5% CO2 for 5 h, 23 nL of compounds dissolved in DMSO, positive controls or DMSO only was transferred to the assay plate by a Pintool station (Kalypsys, San Diego, CA), followed by addition of 1ul L165041 (300 nM, final concentration in the wells). The assay plates were incubated at 37 C for 17 h, and then 1 uL of LiveBLAzerTM B/G FRET substrate was added using a Bioraptr Flying Reagent Dispenser (FRD) workstation (Beckman Coulter, Indianapolis, IN, USA). The assay plates were incubated at room temperature for 2 h and fluorescence intensity was measured by an Envision plate reader (PerkinElmer, Shelton, CT).
# % is set by controls: 0 for no effect and ±100 for the full control effect.
row,Compound,"ratio activity, negative = inhibition"
1,C=C1C[C@@]23CC[C@H]4[C@@](C)(CCC[C@@]4(C)C(=O)O[C@@H]4O[C@H](CO)[C@@H](O)[C@H](O)[C@H]4O)[C@@H]2CC[C@]1(O[C@@H]1O[C@H](CO)[C@@H](O)[C@H](O[C@@H]2O[C@H](CO)[C@@H](O)[C@H](O)[C@H]2O)[C@H]1O[C@@H]1O[C@H](CO)[C@@H](O)[C@H](O)[C@H]1O)C3,2.17%
2,c1csc(SSc2cccs2)c1,-14.1%
3,C=CC(=O)[O-].C=CC(=O)[O-].[Zn+2],2.81%
4,O=c1[nH]ncc2ccccc12,0.446%
5,Cc1ccc(OC(=O)c2ccccc2O)cc1,-0.524%
6,CCOC(=O)[C@H](CCc1ccccc1)N[C@@H](C)C(=O)N(CC(=O)O)C1Cc2ccccc2C1,1.62%
7,Cc1cccc(N(C)C(=S)Oc2ccc3c(c2)CCC3)c1,-10.4%
8,COC(=O)C1=C(C)NC(C)=C(C(=O)O[C@@H]2CCCN(Cc3ccccc3)C2)[C@@H]1c1cccc([N+](=O)[O-])c1,3.43%
9,CCCCCCCCOc1ccc(C(=O)O)cc1,1.42%
10,CC(=O)Nc1ccc(C)cc1C,-6.26%
11,CCCCCCCCCI,1.28% [at 80.4 µM]
12,CO[C@]1(NC(=O)CSC(F)F)C(=O)N2C(C(=O)O)=C(CSc3nnnn3CCO)CO[C@H]21,-7.25%
13,CCn1cc(C(=O)O)c(=O)c2cc(F)c(N3CCNCC3)cc21,0.195%
14,CCCCCC[C@@H](O)C/C=C\CCCCCCCC(=O)O,-20.3%
15,Nc1nnc(-c2ccc([N+](=O)[O-])o2)o1,2.4%
16,CC[N+](CC)(CCNC(=O)C(=O)NCC[N+](CC)(CC)Cc1ccccc1Cl)Cc1ccccc1Cl,0.699%
17,CCC(C)(C)OC,-6.28%
18,CC(C)c1nc(CN(C)C(=O)N[C@H](C(=O)N[C@@H](Cc2ccccc2)C[C@H](O)[C@H](Cc2ccccc2)NC(=O)OCc2cncs2)C(C)C)cs1,0.763%
19,CC1CC(OC(=O)C(O)c2ccccc2)CC(C)(C)N1C (stereo not given),1.39%
20,Cc1cc(C)cc(N)c1,2.26% [at 80.4 µM]

row,Compound,"ratio activity, negative = inhibition"
1,NNC(=O)CP(=O)(c1ccccc1)c1ccccc1,1.46%
2,CC(=O)Nc1cc(S(=O)(=O)O)cc2cc(S(=O)(=O)O)c(N=Nc3ccccc3)c(O)c12,-11.3%
3,CCC(C)COC(C)=O (stereo not given),-2.13%
4,CC(C)(C)C(=O)C(=O)O,9.26%
5,O=C1NC(=O)c2cc([N+](=O)[O-])ccc21,4.5% [at 80.4 µM]
6,CN(C(=O)CN(CCO)CC(=O)N(C)C(C)(C)Cc1ccccc1)C(C)(C)Cc1ccccc1,-16.9%
7,N#CCCN(CCO)CCO,2.36%
8,c1ccc(C[n+]2cccc3ccccc32)cc1,2.64%
9,CN1C(C(=O)Nc2ccccn2)=C(O)c2sccc2S1(=O)=O,3.52%
10,CC1(CN2CCC(n3c(=O)[nH]c4ccccc43)CC2)OCc2ccccc2-n2cccc21 (stereo not given),-25.5%
11,CCCCCCCC/C=C\CCCCCCCCO,-4.38%
12,COc1ccccc1Oc1c(NS(=O)(=O)c2ccc(C(C)(C)C)cc2)nc(-c2ncccn2)nc1OCCO,-23.3%
13,NCCNCCO,1.47% [at 80.4 µM]
14,C[C@@H](CN(C)C)CN1c2ccccc2Sc2ccccc21,-11.2%
15,CC(=O)Oc1ccc([N+](=O)[O-])cc1CCl,1.92%
16,C=C(C)C(=O)OCCCCCCCCCCCCC,-6.97%
17,Nc1ncnc2c1ncn2[C@H]1CC[C@@H](CO)O1,2.68% [at 80.4 µM]
18,CCC1CO1 (stereo not given),15%
19,Cc1cc(C)c(N)cc1C,4.53%
20,COC(=O)CCS,-5.82%
